This passage reports growth results from PubChem BioAssay (NCI).

The panel holds about 83,000 compounds, 20% with a hit somewhere; the sample as a whole holds those more often.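 48-hour exposure, single concentration, 96-well plates; percent growth endpoint where 0 means no net growth. Active: below 10.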 A number with no mark means an inactive call. Activity calls are given as the source filed them.

Holding throughout (assay): NCI-60 one-dose screen, 48 h (100 = growth as untreated, 0 = no growth, -100 = all killed)
The subject of assay [1] is NCI-H23 lung. The following applies: 10 µM unless noted.
In assay [2] the test system is NCI-H226 lung. The following applies: 10 µM unless noted.
For assay [3], the system named is NCI-H322M lung. The following applies: 10 µM unless noted.
Assay [4] concerns HOP-62 NSCLC. The following applies: 10 µM unless noted.
Assay [5] concerns NCI-H460 lung. As to conditions: 10 µM unless noted.
In assay [6] the test system is HOP-92 NSCLC. As to conditions: 10 µM unless noted.
Assay [7] relates to NCI-H522 lung. The following applies: 10 µM unless noted.
The test system of assay [8] is A549/ATCC NSCLC. The following applies: 10 µM unless noted.
In assay [9] the test system is 786-0 renal. The following applies: 10 µM unless noted.
Assay [10] deals with COLO 205 colon. The following applies: 10 µM unless noted.
Assay [11] has as its system DU-145 prostate. The following applies: 10 µM unless noted.
The subject of assay [12] is K-562 leukemia. As to conditions: 10 µM unless noted.
For assay [13], the system named is MALME-3M melanoma. The following applies: 10 µM unless noted.
Assay [14] has as its system MDA-MB-231 breast. The following applies: 10 µM unless noted.
Assay [15] concerns RXF 393 renal. As to conditions: 10 µM unless noted.
Assay [16] relates to SF-268 CNS. The following applies: 10 µM unless noted.
Assay [17] deals with SF-295 CNS. The following applies: 10 µM unless noted.
Assay [18] relates to SF-539 CNS. The following applies: 10 µM unless noted.
The subject of assay [19] is UACC-257 melanoma. As to conditions: 10 µM.
The test system of assay [20] is M14 melanoma. As to conditions: 10 µM unless noted.

For `COc1cc(OC)c(S(N)(=O)=O)cc1C(=O)/C=C/c1ccccc1`, the growth was 28.2% in [1]; 38.8% in [2]; 64.6% in [3]; 24.8% in assay [4]; 3.32% (active) in assay [5]; 2.22% (active) in assay [6]. The growth in [7] was 25.8%; in assay [8], 57.1%; in assay [9], 15.3%; in [10], 27.5%; in assay [11], 1.92% (active); in assay [12], 9.69% (active). For the same compound, the growth in assay [13] is 68.1%; in [14] it was 10.3%; in assay [15] it was -29.7% (active); in assay [16] it was 38.3%; in assay [17], 58.3%; in assay [18] it was 1.13% (active). Moreover, the growth is 88.6% in assay [19] and 45.9% in assay [20].
Take `CCc1ccc(NC(=O)N[C@@H](Cc2cccc(F)c2)C(=O)N[C@@H]2C(=O)N3CCC[C@H]3C(=O)N3CCCC[C@H]3C(=O)N[C@@H](C)C(=O)N3C[C@H](C)C[C@H]3C(=O)O[C@H]2C)c(F)c1`: the growth is 31.7% in assay [1]; -2.16% (active) in assay [2]; 46% in assay [3]; 43% in assay [4]; 15.4% in assay [5]; -0.342% (active) in assay [6]. The growth was 26.8% in assay [7]; 33.3% in [8]; 37.1% in assay [9]; -26.4% (active) in assay [10]; 25.2% in assay [11]; 17.5% in assay [12]. Also, the growth in assay [13] was 41.4%; in assay [14], 26.8%; in assay [15], -10.1% (active); in assay [16] it was 34.9%; in assay [17] it was 4.24% (active); in assay [18], 29.8%. The growth in assay [19] was 22.2%; in assay [20], 22%.
Take `CC(=O)Nc1ccc(NC(=O)Nc2cccc(-c3nc(-c4ccc(NC(=O)c5cccnc5)cc4Cl)no3)c2)cc1C(F)(F)F`: the growth was -63.3% (active) in [1]; -55.2% (active) in assay [2]; -34.2% (active) in assay [3]; -58.1% (active) in assay [4]; -64.9% (active) in [5]; -65.6% (active) in assay [6]. For the same compound, the growth in [7] was -46.3% (active); in assay [8], -1.13% (active); in [9], -35.6% (active); in assay [10], -53.1% (active); in assay [11], -13.9% (active); in assay [12], -1.38% (active). The growth was -84.9% (active) in [13]; -60.3% (active) in assay [14]; -79.5% (active) in assay [15]; -33.1% (active) in assay [16]; -69.6% (active) in assay [17]; -87.6% (active) in assay [18]. Besides, the results for the growth in assay [19] and in assay [20] were -43.7% (active) and -58.7% (active), respectively.
With `C=CCn1c(SCC(=O)Nc2ccc(OC)cc2)nnc1-c1ccc(Cl)cc1`, the growth in [1] is 81.1%; in [2] it was 88.8%; in [3] it was 96.4%; in [4], 101%; in assay [5], 104%; in assay [6], 68.8%. Further, the growth in assay [7] is 83.4%; in assay [8], 103%; in [9], 104%; in [10] it was 107%; in assay [11] it was 99.5%; in [12], 89.6%. The growth in assay [13] is 89.9%; in [14], 85.3%; in assay [15], 86.6%; in assay [16], 90.6%; in [17], 98.1%; in assay [18], 94.8%. The values for the growth in [19] and in assay [20] were 97.1% and 96.3%, respectively.
With `O=C(CCCCCCN1CC(=O)N2[C@@H](c3cccc(Cl)c3)c3[nH]c4ccccc4c3C[C@H]2C1=O)NO`, the growth is 71.3% in assay [1]; 102% in [2]; 66.4% in [3]; 51.9% in assay [4]; 43.1% in assay [5]; 44.5% in assay [6]. The growth is 19.2% in [7]; 79.6% in [8]; 79% in [9]; 36.9% in assay [10]; 46.3% in assay [11]; 24% in assay [12]. Moreover, the growth was 29.1% in assay [13]; 39.5% in [14]; 9.1% (active) in [15]; 64.4% in assay [16]; 52% in [17]; 50.6% in assay [18]. The results for the growth in assay [19] and in assay [20] were 44% and 45.6%, respectively.
Regarding `COc1cc2cc(Oc3ccc(NC(=O)c4cccc(C(F)(F)F)c4)cc3)c(C)nc2cc1OCCN(C)C`, the growth is 90.4% in assay [1]; 95.5% in assay [2]; 104% in assay [3]; 97.9% in assay [4]; 47.1% in assay [5]; 62% in assay [6]. Also, the growth in assay [7] was 99.9%; in assay [8], 89.2%; in assay [9], 60.1%; in assay [10] it was 95.8%; in [11], 68.6%; in [12], 7.14% (active). In addition, the growth in [13] was -73.7% (active); in [14] it was 79%; in assay [15], 39.6%; in assay [16], 92%; in assay [17], -50.5% (active); in [18] it was 63.3%. The values for the growth in [19] and in assay [20] were 93.2% and 80.8%, respectively.
For `COc1ccc(Oc2ccc(C3CC(c4cc(OC)c(OC)c(OC)c4)=NN3C(C)=O)cc2)cc1` (stereo not given), the growth in [1] was 24.1%; in [2] it was 17.1%; in assay [3], 46.9%; in [4] it was 48.1%; in [5], 23.8%; in [6], 12.2%. Further, the growth in assay [7] was 20%; in [8] it was 24.8%; in assay [9], 29.2%; in assay [10] it was 11.1%; in assay [11] it was 40.4%; in assay [12], 16.1%. Besides, the growth in [13] is 33.6%; in assay [14], 40.6%; in assay [15], 17%; in assay [16], 38.6%; in [17], 22.5%; in assay [18], 46.5%. The growth is 40.3% in [19] and 27.6% in assay [20].
